RECQ1 helicase: RECQ1 (human) helicase inhibition; RECQ1 DNA unwinding, red fluorescence kinetic read; Potency, µM (top dose mostly 57.3 µM), inactives show at the top dose activity, negative = inhibition, usual class: inhibitors; 0.54% of 240,000 active; AID 2549;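 also: plate controls were vehicle for no effect and no enzyme for full effect; nearly all actives have a fitted effect of over 30% in size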
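RECQ1T1 50 nM; forked duplex (20 bp + 30-nt ss tails) 200 nM, ATP 2 mM final; pH 8.0, 2 mM MgCl2, 2.5 ug/ml poly(dI-dC); 15 min compound preincubation; discontinuous kinetic read over 2 h at RT.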
PGK inhibitor: blocks T. brucei phosphoglycerate kinase. P07378. AID 602233. PGK/GAPDH coupled, Kinase-Glo luminescence, 60 min. Potency, µM (series often up to 57.5 µM), without a hit: top-dose activity change, negative = inhibition, hits mostly inhibitors. 0.043% of 380,000 active; also: nearly all actives have a fitted effect of over 60% in size
Target sequence (P07378 whole entry, looked up): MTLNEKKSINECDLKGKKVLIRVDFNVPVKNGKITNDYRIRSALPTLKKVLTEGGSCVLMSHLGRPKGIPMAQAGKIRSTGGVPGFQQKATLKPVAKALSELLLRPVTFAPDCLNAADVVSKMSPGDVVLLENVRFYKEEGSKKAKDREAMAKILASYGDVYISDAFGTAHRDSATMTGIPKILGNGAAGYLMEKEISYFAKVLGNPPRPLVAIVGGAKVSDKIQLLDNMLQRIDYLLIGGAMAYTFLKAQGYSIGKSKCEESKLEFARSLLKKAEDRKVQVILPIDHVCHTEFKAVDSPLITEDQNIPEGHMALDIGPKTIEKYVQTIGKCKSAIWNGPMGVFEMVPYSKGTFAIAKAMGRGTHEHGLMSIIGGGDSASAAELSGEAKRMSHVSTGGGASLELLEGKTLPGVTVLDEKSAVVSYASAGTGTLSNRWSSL
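Luminescent ATP detection (Kinase-Glo Plus) follows a 60-minute room-temperature incubation, with wells lacking PGK as controls. Buffer: 100 mM TEA (pH 7.6), 5 mM MgCl2, 0.01% Tween-20. Coupling enzyme GAPDH (100 nM final) supplies unstable 1,3-BPG in-well.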
FEN1 inhibitor: human FEN1 inhibition | Recombinant FEN1 flap cleavage, fluorescence, 15 min | Potency, µM (highest dose often 114 µM), for the others: at the highest dose activity change, negative = inhibition, most hits filed as inhibitors | 0.35% of 390,000 active | AID 588795; also: nearly all actives have a fitted effect of over 65% in size
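FEN1 at 10 nM, compound pretreatment for 15 min (room temperature), 50 nM final substrate to initiate; endpoint reads at 0 and 15 min; DMSO-only plates used as vehicle background.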
BLM inh: inhibitors of human Bloom syndrome helicase BLM | P54132 | recombinant BLM DNA unwinding, fluorescence dequenching | Potency, µM (titrated, usually from 56.1 µM), without a hit: top-dose activity change, negative = inhibition, most hits filed as inhibitors | 0.2% of 350,000 active | AID 2528;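 also: plate controls were vehicle for no effect and no enzyme for full effect; nearly all actives have a fitted effect of over 35% in size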
APEX1 inh: APE1 (human) endonuclease inhibition | recombinant APE1, TAMRA/BHQ-2 abasic DNA cleavage fluorescence | Potency, µM (top dose mostly 65.8 µM), for the others: at the top dose activity change, negative = inhibition, most hits filed as inhibitors | 0.35% of 350,000 active | AID 2517;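 also: plate controls were vehicle for no effect and reference inhibitor for full effect; nearly all actives have a fitted effect of over 55% in size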
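Activity was derived from the fluorescence gain between first and third kinetic reads (60 s intervals, ex 525/em 598 nm) after 50 nM THF-abasic TAMRA/BHQ-2 duplex was added to 0.75 nM APE1 preincubated 15 min with compound.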
The depositor's hits bear a star; i = inactive; ? = inconclusive; · = no result given; ! = not confirmed by another sample; [ ] = dose if it differs, or a comment. Only some compounds are listed: those with a hit (about 0.74% of all), similar ones and a draw of the others. Calls follow the shape of the dose curve; as a rule, active = well fitted curve in the direction sought with a large enough effect; inconclusive = small, poorly fitted or top-dose-only effect, or another doubt; inactive = no such curve, though single readings can be large; an effect the other way counts as inactive or inconclusive. Unless noted, % is scaled to controls: 0 for no effect and ±100 for the full control effect; potency is read from the fitted curve at half-maximal effect.

SMILES	RECQ1 helicase	PGK inhibitor	FEN1 inhibitor	BLM inh	APEX1 inh
COc1ccccc1NS(=O)(=O)c1cccc(-n2c(O)c(C=Nc3ccccc3C(=O)O)c3ccccc3c2=O)c1	-8%	-9%	79µM*	-25%	-5%
COc1cc2c(cc1OC)C(c1cccs1)N(C(=O)c1cccc(S(=O)(=O)N(C)C)c1)CC2 (stereo not given)	-1%	-3%	9%	-11%	-1%
Cc1cccc(NC(=O)CN2CCN(C(=O)c3cnn(Cc4ccccc4)c3)CC2)c1C	·	5%	-3%	·	-3%
CCOC(=O)c1sc(=S)n(C)c1NC(=O)c1ccccc1	-4%	0%	1%	-2%	-3%
CN(C)c1ccc2c(-c3ccccc3)c3ccc(=[N+](C)C)cc-3oc2c1	28µM*	·	·	28µM*	28µM*
C=CC(=O)Nc1cccc(Nc2nc(N[C@H]3CC[C@H](N(C)C)CC3)nc3c2ncn3C(C)C)c1	·	7%	50µM*	·	·
C/C(=N\NC(=O)c1ccncc1)c1cc2ccccc2oc1=O	-4%	-2%	8%	1%	2%
O=C1NC(=Nc2ccccc2)S/C1=C\C=C\c1ccco1	2%	-6%	?	13µM*	3%
C/C(N)=C(/C#N)C(=O)CSc1nnc(NC(C)C)s1	-14%	-16%[11.5 µM]	35µM*	-13%	?
CCOC(=O)C1=C(C)N=c2s/c(=C\c3ccc(OCC(=O)O)cc3)c(=O)n2C1c1ccccc1OC (stereo not given)	·	-6%	79µM*	-20%	?
CC(C)(C)c1cc(N2CCOCC2)n2ncc(-c3ccccc3)c2n1	·	-4%	11%	-4%	13%
COc1ccc(NC(=O)N2CC[C@@]3(CCCN(C(=O)c4cc(C(F)(F)F)cc(C(F)(F)F)c4)C3)C2)cc1	-6%	·	·	-6%	1%
O=C1c2cccc3cccc(c23)C(=O)N1CC1CCN(CC(O)COc2ccc3ccccc3c2)CC1 (stereo not given)	?	-10%	-8%	-7%	-3%
O=C(O)Cc1cccc(=O)c(O)c1C(=O)O	·	13µM*	?	·	·
CCCCC1(CC)COC(c2ccccc2)OC1 (stereo not given)	·	0%	-10%	·	·
CC1CCN(C(=O)Nc2ccc3nc(-c4ccco4)c(-c4ccco4)nc3c2)CC1	·	·	16µM*	·	·
O=C(O)CCCN1C(=O)/C(=C\c2ccc(-c3nc4ccccc4s3)o2)SC1=S	?	?	35µM*	-6%	?
COc1cc2nc(N3CCCN(C)CC3)nc(Nc3ccncc3)c2cc1OC	·	·	14µM*	·	·
CC1=CC(C)(C)N(S(=O)(=O)c2ccc(C)cc2)c2ccccc21	-5%	-10%[11.5 µM]	?	-7%	?
O=C(NCCCN1CCOCC1)C(=O)N/N=C/c1c2ccccc2cc2ccccc12	i	-12%	40µM*	-2%	0%
COc1cc2c(NC3CCN(C)CC3)nc(N3CCCN(C)CC3)nc2cc1OCc1ccccc1	·	·	22µM*	·	·
CC(=O)Nc1cc(NC(C)=O)cc(C(=O)N2CCCC3CCCCC32)c1 (stereo not given)	·	-7%	-20%	-22%	17µM*
Cc1nc(Nc2cnc(/C=C/c3cc(C(=O)Nc4cccc(C(F)(F)F)c4)ccc3C)cn2)cc(N2CCNCC2)n1	·	-4%	79µM*	-21%	?
CCn1cc(/C=N/NC(=O)COc2cccc3cccnc23)c2ccccc21	-18%	5%	-14%	-4%	-6%
C=C(C)C(=O)Nc1cccc(C2=NOC3(C2)C[C@@H](C(N)=O)N(C(=O)c2ccc(Cl)cc2)C3)c1 (stereo not given in full)	13µM*	2.2µM*	?	-19%	?
SMILES	RECQ1 helicase	PGK inhibitor	FEN1 inhibitor	BLM inh	APEX1 inh
CC1=CC(C)(C)N2C(=O)C(=Nc3ccc(O)cc3)c3cccc1c32	-29%	-1%	?	32µM*	?
O=C(NCCCN1CCCC1=O)C1CCN(S(=O)(=O)N2CCOCC2)CC1	-9%	-1%	3%	1%	-6%
COc1ccc2nc(N/C(N)=N/C(=S)Nc3c(C)cccc3C)nc(C)c2c1	43%	-16%	32µM*	2%	-5%
CSc1ccc(/C=N/NC(=O)c2ccc(C)c(C)c2)cc1	1%	3%	-16%	28µM*	6%
CCN1/C(=C/C=C/C=C/c2sc3ccccc3[n+]2CC)Sc2ccccc21	?	·	32µM*	?	?
COc1cc2nc(Nc3cccc(F)c3)nc(N)c2cc1OC	·	2%	?	-5%	-14%
Cc1ccc(NC(=O)COCC(=O)Nc2ccc(C)cc2)cc1	·	-7%	-14%	0%	-8%
Cc1ccc2nc(/C(C#N)=C/c3ccc(O)c(O)c3)[nH]c2c1	·	-12%	?	20µM*	6%
CCOC(=O)c1sc(=S)n(-c2ccccc2)c1NC(C)=O	5%	i	79µM*	-3%	-2%
CCOC(=O)c1cc(OCC)c2c(ccc3cc(OC)ccc32)n1	·	-17%	·	·	·
Cc1cc([N+](C)(C)C)cc(C)c1/C=C/c1ccnc2ccccc12	·	·	22µM*	·	·
Cc1ccc(S(=O)(=O)OCC(=O)Nc2ccc(C(=O)O)c(O)c2)cc1	·	?	28µM*	·	·
CCOc1cc(/C=C2/C(=O)N(c3ccccc3)N=C2C)ccc1OC(=O)c1ccco1	-1%	-6%	-22%	-4%	-9%
CC(C)N1CCN(c2ccc(C(=O)c3c(-c4ccc(O)cc4)sc4cc(O)ccc34)cc2)CC1	-22%	·	·	-2%	-7%
O=S(=O)(O)c1ccc(O)cc1	·	·	·	-11%	·
Cc1ccccc1-c1nc(N2CCOCC2)c2ccccc2n1	-11%	·	·	-13%	8.9µM*
O=C(/C=C/c1ccccc1Cl)Nc1ccncc1	-6%	-5%	-12%	4%	4%
CN(Cc1ccccc1)c1ccc(/C=C/c2sc3ccccc3[n+]2C)cc1	·	·	40µM*	·	·
O=C(O)CCc1ccc(-c2cccs2)n1CCC(=O)O	-9%	-6%	-1%	-3%	14µM*
COC(=O)c1c(C)nc(C)c(C(=O)OC)c1-c1cccs1	-12%	0%	3%	-2%	7%
COc1c(-c2coc3cc4c(cc3c2=O)CC(OC(C)=O)C(C)(C)O4)ccc2c1C=CC(C)(C)O2 (stereo not given)	-5%	·	·	-3%	22µM*
O=C(O)Cc1ccccc1C(=O)O	-6%	0%	5%	-6%	26%
CCOC(=O)C1=C(C)N=c2s/c(=C/c3ccc(OCC(=O)O)cc3)c(=O)n2C1c1ccc(SC)cc1 (stereo not given)	·	·	·	?	7.5µM*
Cn1nnnc1SCC(=O)NCc1ccco1	-2%	-1%	-11%	-5%	2%

Compound activity deposited in PubChem by National Center for Advancing Translational Sciences (NCATS).
